Results filed as inconclusive are left out. Calls of active or inactive are those of the source. The call rests on the fitted dose curve; in most records, active means well fitted curve in the direction sought with a large enough effect; inconclusive means small, poorly fitted or top-dose-only effect, or another doubt; inactive means no such curve, though single readings can be large; an effect the other way counts as inactive or inconclusive.

Experiment [1] is described as follows: A2780 Cisplatin Sensitive Ovarian Cancer Cell Toxicity qHTS against the NCATS CANVASS Library (AID 1347353). Further: series mostly up to about 46 µM; nearly all actives have a fitted effect of over 60% in size. An outline of the steps: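 A2780 cisplatin-sensitive cells (750 per well) were seeded, left 4 h at 37 °C, then pin-dosed in an 11-point series. After 72 h at 37 °C/5% CO2, viability was measured as ATPLite luminescence.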
For orientation: qHTS replaces the single test concentration by a dilution series.

Experiment [2] is described as follows: UWB1.289-WTBRCA1 Cancer Cell Toxicity qHTS against the NCATS CANVASS Library (AID 1347354). The conditions noted are these: outcome: dose series up to 38.3 µM. The procedure, abridged:
(§1)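 Cells were seeded at 1000 per well and allowed to settle 4 hours at 37 degrees C before pin transfer of compounds as an 11-point series. Viability was read by CellTiter-Glo luminescence after 72 hours' exposure.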

Experiment [3] is described as follows: HEK-293 Cancer Cell Toxicity qHTS against the NCATS CANVASS Library (AID 1347355). Further: series mostly up to about 46 µM; nearly all actives have a fitted effect of over 65% in size. An outline of the steps:
as §1

Experiment [4] is described as follows: HPAF-II 24hr Apoptosis Induction qHTS against the NCATS CANVASS Library (AID 1347356). The procedure, abridged:
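HPAF-II cells (500/well) in DMEM + 10% FBS were treated with an 11-point compound series for 24 hours at 37 degrees C. Caspase-3/7 activity was then read by Caspase-Glo DEVD luminescence after 15 min.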

A short description of experiment [5]: HEK293 18hr Apoptosis Induction qHTS against the NCATS CANVASS Library (AID 1347357). An outline of the steps:
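Caspase-Glo 3/7 luminescence (15 min, room temperature) measured apoptosis after an 18-hour, 37 degrees C exposure of HEK293 cells (500 cells/well) to compounds in 11 points.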

Experiment [6] in a line: HPAF-II 12hr Apoptosis Induction qHTS against the NCATS CANVASS Library (AID 1347358). An outline of the steps: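 HPAF-II cells (500/well, DMEM + 10% FBS) were exposed to compounds for 12 hours at 37 degrees C. Caspase-3/7 activity was then read by Caspase-Glo 3/7 luminescence after 15 min at room temperature.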
Experiment [7] is described as follows: HEK293 24hr Apoptosis Induction qHTS against the NCATS CANVASS Library (AID 1347359). An outline of the steps: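 HEK293 cells, 500 per well, exposed to an 11-point compound series for 24 hours at 37 degrees C. Caspase 3/7 activity read by Caspase-Glo luminescence (DEVD substrate) after 15 min at room temperature.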
Experiment [8] is described as follows: HPAF-II 18hr Apoptosis Induction qHTS against the NCATS CANVASS Library (AID 1347360). An outline of the steps: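 Caspase-3/7 activation was measured with luminescent Caspase-Glo 3/7 reagent (15 min, RT) in HPAF-II cancer cells (500 cells/well). Before detection, cells had been treated for 18 h at 37 C with compounds (11 points).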
A short description of experiment [9]: HEK293 12hr Apoptosis Induction qHTS against the NCATS CANVASS Library (AID 1347361). An outline of the steps:
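HEK293 cells (500/well, DMEM + 10% FBS) were exposed to natural products across an 11-point series for 12 hours at 37 degrees C. Caspase-3/7 activity was then measured with DEVD luciferase luminescence after 15 min at room temperature.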

In experiment [10] the test system is NAD(P)H diaphorase (Clostridium kluyveri). Briefly: Diaphorse counterscreen qHTS: Assay Interference Panel against the NCATS CANVASS Library (AID 1347362). The procedure, abridged:
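Clostridium kluyveri diaphorase in PBS + 0.01% Tween-20 preincubated 15 min with compounds. Resazurin and NADH then added for 5 min at room temperature in the dark; resorufin fluorescence read (ex 525, em 598).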
For orientation: Counterscreens check selectivity or assay interference.

The target in experiment [11] is Luciferin 4-monooxygenase (Photinus pyralis) (UniProt P08659). Kind of experiment: Firefly luciferase counterscreen qHTS: Assay Interference Panel against the NCATS CANVASS Library (AID 1347363). Further: potency means the concentration at half of the fitted maximal effect. An outline of the steps: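 Purified P. pyralis luciferase (0.04 ug/mL, 4x reagent) added to Tris-acetate buffer with 0.013 mM D-luciferin, 0.013 mM ATP and 13.3 mM Mg-acetate; compounds preincubated 15 min, then luminescence read after 5 min, RT.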
Chain of Luciferin 4-monooxygenase (Photinus pyralis) (P08659 whole entry, looked up): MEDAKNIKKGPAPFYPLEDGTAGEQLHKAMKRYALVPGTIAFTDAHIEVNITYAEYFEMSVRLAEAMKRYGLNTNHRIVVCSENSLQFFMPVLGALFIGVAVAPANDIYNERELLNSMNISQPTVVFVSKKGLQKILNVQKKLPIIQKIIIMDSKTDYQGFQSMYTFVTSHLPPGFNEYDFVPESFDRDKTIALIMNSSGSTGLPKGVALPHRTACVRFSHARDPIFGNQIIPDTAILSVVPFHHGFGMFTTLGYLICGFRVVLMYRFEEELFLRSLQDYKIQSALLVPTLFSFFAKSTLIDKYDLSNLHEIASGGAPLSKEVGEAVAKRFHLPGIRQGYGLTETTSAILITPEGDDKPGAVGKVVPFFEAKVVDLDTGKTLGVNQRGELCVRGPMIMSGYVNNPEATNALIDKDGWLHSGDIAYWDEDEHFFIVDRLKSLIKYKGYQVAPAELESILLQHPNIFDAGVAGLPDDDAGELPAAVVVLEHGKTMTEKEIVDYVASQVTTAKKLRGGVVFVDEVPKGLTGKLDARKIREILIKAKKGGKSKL

A short description of experiment [12]: KB-8-5-11 Cancer Cell Toxicity qHTS against the NCATS CANVASS Library (AID 1347364). Further: series mostly up to about 46 µM; nearly all actives have a fitted effect of over 75% in size. The procedure, abridged:
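KB-8-5-11 cells (500/well) in DMEM + 10% FBS were exposed to compounds in an 11-point qHTS series for 72 hr at 37C, 5% CO2. Viability was read by CellTiter-Glo luminescence.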

Experiment [13] can be described thus: SDT Cancer Cell Toxicity qHTS against the NCATS CANVASS Library (AID 1347365).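 Further: SDT canine glioma cells 500 per well in 1536 well plates; series mostly up to about 46 µM; nearly all actives have a fitted effect of over 60% in size.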 The procedure, abridged:
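SDT canine glioma cells (500 cells/well) were exposed to compounds in an 11-point series for 72 hr at 37C, 5% CO2; viability was read as ATP content by CellTiterGlo luminescence.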

Experiment [14] can be described thus: KB-3-1 Cancer Cell Toxicity qHTS against the NCATS CANVASS Library (AID 1347366). Further: nearly all actives have a fitted effect of over 75% in size. The conditions noted are these: outcome: dose series up to 46.1 µM. An outline of the steps: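 CellTiter-Glo luminescence measured viability after 72 h at 37C. KB-3-1 cells were seeded at 500 per well in DMEM/10% FBS.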
Experiment [15] in a line: qHTS for ATAD5 Agonist screened against the NCATS CANVASS Library (AID 1347367).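 Further: luciferase reporter driven by ATAD5 which rises upon DNA damage.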 The procedure, abridged:
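Genotoxicity via ATAD5-luciferase luminescence after 16 h compound exposure (11-point series) at 37C in HEK293T-ATAD5 cells. CellTiter-Fluor viability read precedes the luminescence read; MMS serves as positive control.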

Experiment [16] can be described thus: G06 Cancer Cell Toxicity qHTS against the NCATS CANVASS Library (AID 1347368). Further: nearly all actives have a fitted effect of over 60% in size. The conditions noted are these: outcome: dose series up to 46.1 µM. An outline of the steps:
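G06 dog glioma cells seeded at 500 cells/well were exposed to compounds (11-point qHTS series) for 72 hr at 37C, 5% CO2; viability read as ATP content by CellTiterGlo luminescence.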

Experiment [17] in a line: MCF7 Cancer Cell Toxicity qHTS against the NCATS CANVASS Library (AID 1347369). The conditions noted are these: outcome: dose series up to 46 µM. An outline of the steps: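 Cytotoxicity was measured as CellTiterGlo luminescence (ATP) after 72 h at 37 °C. The cells were MCF7 at 500 per well, with an 11-point compound concentration series.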
A short description of experiment [18]: qHTS for ATAD5 Antagonist screened against the NCATS CANVASS Library (AID 1347370).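 Further: HEK293T cells carrying an ATAD5 luciferase reporter co-treated with 10 µM 5-fluorouridine; series mostly up to about 46 µM; nearly all actives have a fitted effect of over 65% in size.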 An outline of the steps: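 HEK293T cells with a stably integrated ATAD5-controlled luciferase reporter were exposed to compounds (11-pt) alongside 10 uM 5-fluorouridine as ATAD5 stabilizer for 16hr at 37C. Viability was read by CellTiter-Fluor fluorescence, then ATAD5 by luminescence.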

A short description of experiment [19]: J3T Cancer Cell Toxicity qHTS against the NCATS CANVASS Library (AID 1347371). The conditions noted are these: outcome: dose series up to 46.1 µM. The procedure, abridged:
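J3T dog glioma cells (500 cells/well) were exposed to compounds in an 11-point series for 72 hr at 37C, 5% CO2. Cytotoxicity was read as ATP content by CellTiterGlo luminescence.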

Experiment [20] deals with Nuclear receptor subfamily 1 group I member 3 (Homo sapiens) (UniProt Q14994). Briefly: qHTS for Constitutive Androstane Receptor (CAR) Antagonist screened against the NCATS CANVASS Library (AID 1347372).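 Further: cells stimulated with 50 nM CITCO agonist so inhibition reflects antagonism; series mostly up to about 46 µM.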 The procedure, abridged: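 HepG2 cells stably carrying hCAR and CYP2B6-2.2kb luciferase reporter, 2500 cells/well, compound with 50 nM CITCO agonist for 24hr at 37C. ONE-Glo luminescence measured CAR activity; CellTiter-Fluor read viability.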
Chain of Nuclear receptor subfamily 1 group I member 3 (Homo sapiens) (Q14994 whole entry, looked up): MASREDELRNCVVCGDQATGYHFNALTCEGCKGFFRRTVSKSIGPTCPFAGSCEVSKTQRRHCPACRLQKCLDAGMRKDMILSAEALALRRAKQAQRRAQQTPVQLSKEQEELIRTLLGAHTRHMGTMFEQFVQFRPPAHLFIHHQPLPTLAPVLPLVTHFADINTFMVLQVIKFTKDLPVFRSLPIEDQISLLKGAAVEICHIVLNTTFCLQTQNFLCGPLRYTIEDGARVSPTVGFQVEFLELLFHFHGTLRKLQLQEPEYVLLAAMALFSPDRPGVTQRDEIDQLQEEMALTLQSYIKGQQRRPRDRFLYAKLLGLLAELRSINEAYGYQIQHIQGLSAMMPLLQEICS

Regarding `CC(C)c1ccc2c(c1)CCC1[C@](C)(C(=O)O)CCC[C@]21C` (stereo partly drawn), the outcome in experiment [1], in [2], in experiment [3], in experiment [4], in experiment [5] and in experiment [6] was inactive. Further, the compound was classed as inactive in [7], in experiment [8], in [9], in experiment [10], in [12] and in experiment [13]. Further, the outcome in experiment [14], in experiment [15], in experiment [16], in [17], in experiment [18] and in experiment [19] was inactive. Besides, in experiment [20], the compound was classed as inactive. For the same compound, the Potency result in experiment [11] was “inactive”.
For the compound `C/C(=C\CC/C(C)=C/CC[C@]1(C)CCc2cc(O)cc(C)c2O1)CC/C=C(\C)C(=O)O`, the compound was called inactive in experiment [2], in experiment [3], in [4], in experiment [5], in experiment [6] and in experiment [7]. Moreover, the compound was called inactive in experiment [8], in experiment [9], in experiment [12], in [13], in experiment [14] and in [15]. Besides, the compound was called inactive in experiment [16], in experiment [17], in [18], in experiment [19] and in experiment [20]. Moreover, the Potency result in experiment [11] is “inactive”.
Take `O=C(/C=C/C=C/c1ccc2c(c1)OCO2)N1CCCCC1`: the outcome in [2], in experiment [4], in [5], in [6], in experiment [7] and in experiment [8] was inactive. Also, the compound was classed as inactive in experiment [9], in [10], in experiment [13], in experiment [14], in experiment [15] and in experiment [16]. In addition, the call in [17], in experiment [18], in experiment [19] and in experiment [20] was inactive. In addition, the Potency in [11] is 6.8 µM (active).
With `CC(=O)O[C@H]1C[C@@]2(C)[C@@H](CC[C@H]3[C@@]4(C)C=CC(=O)[C@@H](C)[C@@H]4[C@H](OC(C)=O)C(=O)[C@@]32C)/C1=C(\CCC=C(C)C)C(=O)O`, the outcome in experiment [2], in experiment [4], in experiment [5], in [6], in experiment [7] and in experiment [8] was inactive. The outcome in experiment [9], in [12], in [14], in experiment [15], in experiment [17] and in experiment [20] was inactive. In addition, the Potency result in [11] is “inactive”.

The values above are taken from PubChem BioAssay (NCATS).
